The values that follow come from publication PMC5540273 (PLoS ONE, 2017).

What all share (conditions): concentration: 1 μM,replicates: in singlicate; n = 1
Experiment [1] has as its system RIOK1.
The test system of experiment [2] is RIOK2.
The subject of experiment [3] is RIOK3.
Experiment [4] has as its system RIPK1.
Experiment [5] deals with RIPK2.
The test system of experiment [6] is RIPK4.
Experiment [7] concerns RIPK5.
In experiment [8] the test system is ROCK1.
The test system of experiment [9] is ROCK2.
In experiment [10] the test system is ROS1.
For experiment [11], the system named is RPS6KA4(Kin.Dom.1-N-terminal).
Experiment [12] concerns RPS6KA4(Kin.Dom.2-C-terminal).
Experiment [13] concerns RPS6KA5(Kin.Dom.1-N-terminal).
The test system of experiment [14] is RPS6KA5(Kin.Dom.2-C-terminal).
The subject of experiment [15] is T1, RSK1(Kin.Dom.1-N-terminal).
T1 construct: gene RPS6KA1

The test system of experiment [16] is T2, RSK1(Kin.Dom.2-C-terminal).
T2 construct: gene RPS6KA1

The subject of experiment [17] is T3, RSK2(Kin.Dom.1-N-terminal).
T3 construct: gene RPS6KA3

Experiment [18] deals with T4, RSK2(Kin.Dom.2-C-terminal).
T4 construct: gene RPS6KA3

Experiment [19] deals with T5, RSK3(Kin.Dom.1-N-terminal).
T5 construct: gene RPS6KA2

Experiment [20] concerns T6, RSK3(Kin.Dom.2-C-terminal).
T6 construct: gene RPS6KA2

SMILES strings stand for the structures.
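Also: KINOMEscan kinase panel screen.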

On to `Cc1n[nH]c2cc(Nc3ccnc(Nc4cccc(CN5CCOCC5)c4)n3)ccc12` [GW682569], for which the “%Inh” value in experiment [1] is 100%; in [2], 84%; in experiment [3], 96.5%; in experiment [4], 4%; in [5], 79%; in experiment [6], 62%. Moreover, the “%Inh” value was found to be 0% in experiment [7]; 27% in [8]; 1% in experiment [9]; 57% in experiment [10]; 0% in experiment [11]; 0% in experiment [12]. Further, the “%Inh” value in [13] is 0%; in [14] it was 21%; in experiment [15] it was 3%; in experiment [16], 28%; in experiment [17] it was 22%; in [18] it was 20%. Also, the “%Inh” value in [19] and in [20] was 0% in each case.
Regarding `CCN1CCN(CCCC(=O)Nc2n[nH]c3nc(-c4ccc(O)cc4)c(Br)cc23)CC1` [SB-731579], the “%Inh” value stood at 39% in experiment [1]; 0% in experiment [2]; 9% in experiment [3]; 0% in experiment [4]; 0% in [5]; 27% in [6]. Moreover, the “%Inh” value in [7] is on record as 0%; in experiment [8], 10%; in [9], 0%; in [10], 8%; in experiment [11], 5%; in [12], 98.5%. Besides, the “%Inh” value in experiment [13] was determined as 4%; in experiment [14] it was 0%; in experiment [15], 0%; in experiment [16], 0%; in experiment [17], 13%; in experiment [18], 0%. The “%Inh” value is recorded as 0% in experiment [19] and 30% in experiment [20].
In the case of `CS(=O)c1ccc(-c2coc3ccc(-c4n[nH]c(=O)o4)cc23)cc1` (centres unmarked), the “%Inh” value in [1] stood at 15%; in experiment [2] it was 37%; in [3], 0%; in [4] it was 0%; in experiment [5], 0%; in experiment [6], 0%. The “%Inh” value is 0% in experiment [7]; 32% in experiment [8]; 0% in experiment [9]; 0% in experiment [10]; 26% in [11]; 85% in experiment [12]. The “%Inh” value worked out at 13% in [13]; 14% in [14]; 0% in experiment [15]; 36% in experiment [16]; 13% in experiment [17]; 0% in experiment [18]. For the same compound, the “%Inh” value in experiment [19] is on record as 9%; in experiment [20], 28%.
As for `O=C(Nc1ccc(Oc2ccc3nc(NC(=O)C4CC4)cn3n2)c(F)c1)c1cccn(-c2ccccc2)c1=O`, the “%Inh” value was 13% in experiment [1]; 0% in experiment [2]; 31% in experiment [3]; 80% in experiment [4]; 4% in experiment [5]; 0% in [6]. Moreover, the “%Inh” value in experiment [7] is given as 0%; in experiment [8], 0%; in [9] it was 0%; in experiment [10], 0%; in experiment [11], 50%; in experiment [12] it was 0%. The “%Inh” value is given as 0% in experiment [13]; 9% in experiment [14]; 0% in [15]; 0% in [16]; 0% in experiment [17]; 28% in experiment [18]. In addition, the “%Inh” value in experiment [19] and in experiment [20] was 0% in each case.
`CN(c1ccc2c(c1)nc(NCc1ccc(F)cc1)n2C)c1ccnc(Nc2ccc(CS(C)(=O)=O)cc2)n1.Cl` [GW813244]: the “%Inh” value in [1] was found to be 1%; in experiment [2] it was 21%; in experiment [3], 17%; in experiment [4] it was 99.8%; in experiment [5], 25%; in experiment [6], 24%. Moreover, the “%Inh” value was 50% in experiment [7]; 0% in experiment [8]; 42% in experiment [9]; 57% in experiment [10]; 12% in experiment [11]; 0% in experiment [12]. The “%Inh” value is reported as 0% in experiment [13]; 4% in experiment [14]; 0% in [15]; 32% in [16]; 31% in experiment [17]; 0% in [18]. Moreover, the “%Inh” value turned out to be 9% in [19] and 28% in experiment [20].
On to `C[C@@H](Oc1cc(-n2cnc3cc(-c4cnn(C)c4)ccc32)sc1C(N)=O)c1ccccc1Cl` [GSK580432], for which the “%Inh” value was 100% in [1]; 25% in experiment [2]; 82% in [3]; 39% in [4]; 10% in experiment [5]; 0% in experiment [6]. The “%Inh” value was 15% in experiment [7]; 14% in experiment [8]; 11% in [9]; 27% in experiment [10]; 82% in experiment [11]; 0% in experiment [12]. Further, the “%Inh” value in experiment [13] stood at 5%; in experiment [14], 6%; in experiment [15], 45%; in experiment [16] it was 0%; in experiment [17], 60%; in [18], 2%. The “%Inh” value in experiment [19] is 77%; in experiment [20] it was 0%.
Take `COc1cc2nccc(Nc3ccc(Oc4ccccc4)cc3)c2cc1OC.Cl` [GI261656]: the “%Inh” value in experiment [1] was 11%; in experiment [2], 0%; in experiment [3], 4%; in experiment [4], 6%; in [5] it was 98.3%; in [6], 3%. Moreover, the “%Inh” value in experiment [7] came to 50%; in experiment [8], 16%; in experiment [9] it was 29%; in [10], 27%; in [11], 0%; in experiment [12], 0%. In addition, the “%Inh” value came to 0% in experiment [13]; 12% in experiment [14]; 2% in experiment [15]; 0% in experiment [16]; 0% in [17]; 0% in experiment [18]. For the same compound, the “%Inh” value in experiment [19] and in experiment [20] was 0% each time.
With `CC(C(=O)NC1CCN(c2ccnc(Nc3ccc(F)cc3)n2)C1)c1ccc(Cl)cc1` (centres unmarked) [GSK1379713], the “%Inh” value in experiment [1] is reported as 35%; in experiment [2], 0%; in experiment [3], 0%; in experiment [4] it was 6%; in experiment [5], 0%; in experiment [6] it was 0%. Besides, the “%Inh” value in experiment [7] came out at 0%; in experiment [8] it was 27%; in experiment [9] it was 10%; in experiment [10] it was 53%; in experiment [11] it was 6%; in [12], 5%. Further, the “%Inh” value in [13] was determined as 0%; in [14], 0%; in experiment [15], 0%; in experiment [16], 0%; in experiment [17] it was 0%; in [18], 17%. Further, the “%Inh” value in experiment [19] and in experiment [20] was 0% each time.
Consider `FC(F)(F)c1cc(Br)cc(Nc2nccc(-c3cnn4ncccc34)n2)c1` [GW810578], for which the “%Inh” value in experiment [1] was determined as 0%; in experiment [2], 82%; in experiment [3] it was 0%; in experiment [4] it was 4%; in [5], 69%; in experiment [6] it was 20%. The “%Inh” value stood at 15% in experiment [7]; 36% in experiment [8]; 23% in experiment [9]; 12% in [10]; 0% in [11]; 0% in experiment [12]. In addition, the “%Inh” value in experiment [13] was 0%; in experiment [14] it was 0%; in [15] it was 0%; in experiment [16] it was 0%; in experiment [17], 17%; in experiment [18], 0%. Further, the “%Inh” value in experiment [19] was 3%; in experiment [20] it was 9%.
As to `CC(=O)Nc1ccc(-c2cc3ncnc(SCC(=O)O)c3s2)cc1`, the “%Inh” value in [1] came out at 8%; in experiment [2], 0%; in experiment [3] it was 15%; in experiment [4] it was 0%; in experiment [5], 0%; in experiment [6], 2%. The “%Inh” value worked out at 14% in experiment [7]; 0% in [8]; 0% in experiment [9]; 6% in [10]; 6% in [11]; 47% in experiment [12]. Moreover, the “%Inh” value is 0% in experiment [13]; 15% in experiment [14]; 0% in [15]; 25% in [16]; 0% in experiment [17]; 0% in experiment [18]. Besides, the results for the “%Inh” value in [19] and in experiment [20] were 14% and 19%, respectively.
